The list is not random: actives were taken first. Their share in the collection is about 8.7%.
HP1b binding inh: HP1-beta chromodomain-methylated histone interaction inhibition | P83916 | AlphaScreen HP1-beta / biotin-H3K9me3 peptide binding | Potency, µM (doses to about 114 µM), for inactives: at the highest dose activity change, negative = inhibition, hits mostly inhibitors | hit rate 0.56% among 390,000 | AID 540317; note: nearly all actives have a fitted effect of over 70% in size
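HP1-beta protein (50 nM final) preincubated 30 min at room temperature with biotinylated H3(1-18)K9me3 peptide (50 nM) in PBS pH 7.4, 0.01% Tween-20, then compound added for 30 min. AlphaScreen streptavidin donor/nickel chelate acceptor beads (10 ug/mL final), 30 min dark, luminescence read.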
G9a inh: G9a (human) methyltransferase inhibition; Q96KQ7; G9a H3K9 monomethylation, AlphaScreen, 2 h; Potency, µM (doses to about 102 µM), for inactives: at the top dose activity, negative = inhibition, actives largely listed as inhibitors; hit rate 8.8% among 350,000; AID 504332; note: % is set by controls: 0 for no effect and ±100 for the full control effect; nearly all actives have a fitted effect of over 75% in size
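Compounds were preincubated with 20 nM G9a for 15 min, after which biotinylated H3K9 peptide (500 nM) and SAM (20 uM) started a 2 h room-temperature reaction. Monomethylated product was quantified by antibody-based AlphaScreen chemiluminescence.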
12-LOX inh: blocks human arachidonate 12S-lipoxygenase; purified 12hLO, xylenol orange hydroperoxide absorbance; Potency, µM (titrated, usually from 108 µM), without a hit: top-dose activity change, negative = inhibition, most hits filed as inhibitors; hit rate 1.1% among 580,000; note: % is set by controls: 0 for no effect and ±100 for the full control effect
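Purified human 12hLO (150 nM final) in 25 mM Hepes, 0.01% Triton X-100, pH 7.0 was preincubated 15 min at room temperature with compound. Then 40 uM arachidonic acid was added, 30 min. Hydroperoxide was read by Fe-XO absorbance ratio 573/405 nm.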
Sfp PPTase inh: blocks B. subtilis Sfp PPTase activity | Q9F4F7 | Potency, µM, inactives show largest response in the series, negative = inhibition, actives largely listed as inhibitors | Biochemical Sfp PPTase activity, qHTS | hit rate 3.5% among 310,000;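 note: the enzyme is Sfp with the accession as filed and its product quenches rhodamine fluorescence; 0% = enzyme reaction without inhibitor and -100% = no enzyme wells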
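After 15 min at room temperature with compound, 15 nM Sfp received 5 uM rhodamine-CoA plus 12.5 uM BHQ-2-ybbR (50 mM Hepes pH 7.6, 10 mM MgCl2). Rate came from the fluorescence difference over 30 min, ex 525/em 598 nm.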
JMJD2A Tudor inh: inhibitors of human JMJD2A Tudor domain | O75164 | AlphaScreen JMJD2A-Tudor / H3K4me3 peptide binding | Potency, µM (top dose mostly 114 µM), for inactives: top-dose activity change, negative = inhibition, actives largely listed as inhibitors | hit rate 4.4% among 390,000 | AID 504339; note: % is set by controls: 0 for no effect and ±100 for the full control effect; nearly all actives have a fitted effect of over 50% in size
Target sequence (O75164 whole entry, looked up, the tested form may be a part): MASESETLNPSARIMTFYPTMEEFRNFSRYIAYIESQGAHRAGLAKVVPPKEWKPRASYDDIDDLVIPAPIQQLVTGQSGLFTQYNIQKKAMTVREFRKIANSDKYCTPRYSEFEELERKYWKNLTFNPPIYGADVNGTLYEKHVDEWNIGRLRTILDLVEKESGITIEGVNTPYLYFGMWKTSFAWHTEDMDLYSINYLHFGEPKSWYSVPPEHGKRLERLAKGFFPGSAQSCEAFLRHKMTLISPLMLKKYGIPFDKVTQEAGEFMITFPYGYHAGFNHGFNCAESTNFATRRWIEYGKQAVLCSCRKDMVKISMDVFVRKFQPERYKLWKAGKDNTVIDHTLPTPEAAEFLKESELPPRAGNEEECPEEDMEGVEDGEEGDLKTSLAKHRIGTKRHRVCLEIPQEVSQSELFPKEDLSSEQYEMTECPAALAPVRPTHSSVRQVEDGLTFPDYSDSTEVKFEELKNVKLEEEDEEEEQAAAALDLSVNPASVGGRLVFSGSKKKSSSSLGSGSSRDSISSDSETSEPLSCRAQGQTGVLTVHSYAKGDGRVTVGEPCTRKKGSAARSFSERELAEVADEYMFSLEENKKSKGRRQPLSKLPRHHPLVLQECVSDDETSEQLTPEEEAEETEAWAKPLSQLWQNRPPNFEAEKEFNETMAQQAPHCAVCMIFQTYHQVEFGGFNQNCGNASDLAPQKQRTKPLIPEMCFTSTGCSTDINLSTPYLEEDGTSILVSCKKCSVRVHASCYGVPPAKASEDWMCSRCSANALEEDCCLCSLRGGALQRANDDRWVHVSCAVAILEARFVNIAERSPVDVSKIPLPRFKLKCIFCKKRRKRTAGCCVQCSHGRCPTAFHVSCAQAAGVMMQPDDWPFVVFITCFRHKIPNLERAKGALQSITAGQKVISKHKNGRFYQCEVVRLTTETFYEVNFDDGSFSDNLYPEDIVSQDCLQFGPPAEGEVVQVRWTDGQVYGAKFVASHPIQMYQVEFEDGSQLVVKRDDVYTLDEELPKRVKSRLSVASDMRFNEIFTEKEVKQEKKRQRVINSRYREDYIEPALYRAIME
BAZ2B block: inhibitors of human BAZ2B bromodomain | AlphaScreen BAZ2B-H3K14Ac peptide displacement | hit rate 4.4% among 360,000 | AID 504333 | Potency, µM (doses to about 114 µM), without a hit: at the highest dose activity change, negative = inhibition, hits mostly inhibitors; note: % is set by controls: 0 for no effect and ±100 for the full control effect; nearly all actives have a fitted effect of over 60% in size
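AlphaScreen luminescence quantifies BAZ2B engagement of H3K14Ac peptide; the protein and biotinylated peptide are both at 50 nM final, buffer PBS pH 7.4 with 0.01% Tween-20, all steps at room temperature.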
* = called active by the depositor; ? = inconclusive; / = no result given; [ ] = remark or other dose. Calls come from the whole dose curve; as a rule, active = well fitted curve in the direction sought with a large enough effect; inconclusive = small, poorly fitted or top-dose-only effect, or another doubt; inactive = no such curve, though single readings can be large; an effect the other way counts as inactive or inconclusive. Potency is the fitted concentration of half-maximal effect.

SMILES | HP1b binding inh | G9a inh | 12-LOX inh | Sfp PPTase inh | JMJD2A Tudor inh | BAZ2B block
CCOC(=O)C1=C(N)Oc2cc(O)ccc2C1c1ccc([N+](=O)[O-])cc1 (configuration not stated) | -19% | 40µM* | -9% | 25µM* | 50µM* | ?
COc1cc(OC)cc(C2NC(=O)NC(C)=C2C(=O)N2CCNC(=O)C2)c1 (configuration not stated) | / | / | 6% | / | / | /
Cc1cc(C)c2nc(NNC(=O)c3ccc(S(=O)(=O)N4CC(C)CC(C)C4)cc3)sc2c1 (configuration not stated) | -12% | 28µM* | 6.3µM* | ? | 16µM* | 10µM*
CCCNC(=O)c1cccc2c(=O)c(C)c(-c3ccccc3)oc12 | / | / | 0% | / | / | /
CCNC(=S)N1CCc2cc(OC)c(OC)cc2C1COc1ccc(OC)cc1 (configuration not stated) | 4% | 50µM* | -7% | 12% | ? | ?
OCCNc1nc(Nc2ccc(Br)cc2)nc2ccccc12 | 29% | 50µM* | ? | 40µM* | -23% | -17%
COc1cccc(N=Nc2ccc(O)c3ncccc23)c1 | ? | 10µM* | ? | 12% | 18µM* | 7.9µM*
Cc1cccc(C)c1OCc1n[nH]c(=S)o1 | 42% | 2.2µM* | 45µM* | 10% | -28% | -3%
O=C(NC1CCC(O)CC1)c1cc(-c2ccco2)nc2ccccc12 (configuration not stated) | -15% | 40µM* | ? | 18µM* | ? | 22µM*
COc1ccc(N2CCN(C(=O)c3cc(-c4cc(OC)ccc4OC)nc4ccccc34)CC2)cc1 | ? | 25µM* | 12% | -1% | 35µM* | 11µM*
CCCCOc1ccc(NC(=O)CCSc2nccn2C)cc1 | -10% | 11µM* | ? | 18% | 3.2µM* | ?
CCCCOc1ccccc1Cn1c(=O)oc2ccccc21 | 233% | 204% | 4% | -10% | 105% | 176%
COc1ccc(OC2CN([S+](=O)([O-])c3cccs3)C2)cc1 | / | / | 9%[6.33 µM] | / | / | /
N#Cc1ccc(OCC(O)CN2CCN(CC(O)COc3ccc(C#N)cc3)CC2)cc1 (configuration not stated) | -9% | 29% | 15% | 6% | -20% | 4%
COc1ccc(OC)c(N=c2ssnc2Cl)c1 | ? | 1.1µM* | ? | 8.9µM* | ? | 25µM*
COc1ccc(NC(=O)CSC2CCCCC2)cc1 | 30% | -45%[12.7 µM] | -6% | -3% | -10% | 8%
O=C(Nc1ccc(Cl)cc1C(F)(F)F)c1ccc(-c2ccccc2)cc1 | / | / | 9% | / | / | /
C=CCN(Cc1nc(-c2cccc(Cl)c2)oc1C)C1CCS(=O)(=O)C1 (configuration not stated) | / | / | 14% | / | / | /
Cc1ccc(-n2c(Cn3nc(C(F)F)cc3C(F)F)n[nH]c2=S)cc1 | 6% | 1.1µM* | ? | 13% | 79µM* | 3%
O=C(NCC(F)(F)F)c1ccc(CN(C(=O)/C=C/c2ccccc2)C2CC2)cc1 | / | / | 4% | / | / | /
COc1ccccc1OC1=NS(=O)(=O)c2ccccc21 | 57% | 45µM* | ? | 12% | -3%[11.4 µM] | ?
N#Cc1nc(COc2cccc(Cl)c2)oc1NCc1ccc2c(c1)OCO2 | / | / | 13µM* | / | / | /
O=[N+]([O-])c1ccc(S(=O)(=O)Nc2nc(-c3ccccc3)cs2)cc1 | -11% | / | -19% | 9% | ? | ?
COc1ccccc1NC(=O)C1=C(C)NC(=O)NC1c1ccc(C)cc1 (configuration not stated) | 36% | -8% | -2%[57.4 µM] | 10% | -17% | 10%
C/C(=N\O)c1ccc2c3c([nH]c2c1)CCCC3 | -15% | ? | 3% | -9% | ? | 40µM*
SMILES | HP1b binding inh | G9a inh | 12-LOX inh | Sfp PPTase inh | JMJD2A Tudor inh | BAZ2B block
O=C1C(NS(=O)(=O)c2cccs2)=C(N2CCN(c3ccccc3)CC2)C(=O)c2ccccc21 | ? | 3.2µM* | 429% | 0% | 28µM* | 5.6µM*
Cc1ccsc1/C=N/Nc1nc(=O)[nH]nc1C | 30% | 4% | -1% | 12% | ? | 32µM*
COc1cc(/C=C2/NC(=O)NC2=O)cc(Cl)c1OCc1cccc(C(=O)O)c1 | / | / | -30% | / | / | /
CCNc1nc(NCC)nc(N/N=C/c2ccc([N+](=O)[O-])o2)n1 | 11% | 1.8µM* | 8% | -11% | -27% | ?
CCN(CC)CC(O)Cn1c(C)c(-c2ccccc2)c2cc([N+](=O)[O-])ccc21 (configuration not stated) | -12% | 45µM* | 0% | -15% | ? | ?
Nc1cccnc1Sc1ccc([N+](=O)[O-])cn1 | -16% | 1µM* | -21% | ? | 1.6µM* | -29%
O=C(CCc1ccc(O)cc1)N[C@H]1CC[C@H](Nc2nccc(-c3cccnc3)n2)C1 | / | / | -26% | / | / | /
O=C(O)Cc1sc(Nc2ccc(F)cc2)nc1-c1cccs1 | ? | 8.9µM* | ? | 22µM* | ? | ?
CCOC(=O)CSc1nnc(-c2ccc(S(=O)(=O)N3CCOCC3)cc2)n1-c1ccccc1 | 53% | 6%[12.7 µM] | -8% | -2% | -4% | 3%
CSc1ccccc1NC(=O)CCc1ccccc1 | 37% | -2% | -9% | 19% | 18% | 1%
COc1ccc(CCC(=O)N2CCC3(CC2)NCCc2c3[nH]c3ccc(OC)cc23)cc1 | / | / | 11% | / | / | /
CC(=O)N1CCN(C(=O)c2ccc(-c3cccc(C(F)(F)F)c3)o2)CC1 | 33% | 50µM* | 11% | / | -9% | 4%
COc1ccc(S(=O)(=O)Nc2cccc(-c3ccc(N4CCCCC4)nn3)c2)c(OC)c1 | / | / | 11µM* | / | / | /
COC(=O)c1ccc(C(NC(=O)OCc2ccccc2)/C(I)=C/[C@@H](C)C(=O)NCc2ccc(OC)c(O)c2)cc1 (some centres not stated) | / | / | / | 16% | / | /
COc1ccc2oc(=O)c(-c3ccc(OCC(=O)N4CCN(C=O)CC4)cc3)cc2c1 | / | / | 44% | / | / | /
CNC(=O)c1nn(CC(=O)N(CCc2ccccc2)Cc2ccccc2)c(=O)c2ccccc12 | / | / | 7% | / | / | /

Bioassay records deposited in PubChem by National Center for Advancing Translational Sciences (NCATS).
